Results filed as inconclusive are left out. Calls of active or inactive are those of the source. The call rests on the fitted dose curve; in most records, active means well fitted inhibition curve with a large enough effect; inconclusive means small, poorly fitted or top-dose-only effect; inactive means no such curve, though single readings can be large or run the other way.
Molecular target: N-terminal Xaa-Pro-Lys N-methyltransferase 1 (Homo sapiens) (UniProt Q9BV86)
Assay: qHTS Assay for Inhibitors of N-terminal methyltransferase 1 (NTMT1): ThioGlo3 Assay Confirmatory Screen, Round 1.
Conditions: NTMT1 SAHH-coupled ThioGlo3 fluorescence, 30 min; series mostly up to 56.8 µM
Procedure, shortened: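 Human NTMT1 at 125 nM was preincubated 1 min at room temperature with compounds at various concentrations or 1 uM RCC1-6 control. Substrate mix (100 uM SAM, 10 uM SAHH, 15 uM ThioGlo3) was added, and fluorescence (Ex 340/Em 450 nm) was read at start and after 30 min, normalized to background.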
Further: nearly all actives have a fitted effect of over 80% in size.
Potency means the concentration at half of the fitted maximal effect.

N-terminal Xaa-Pro-Lys N-methyltransferase 1 (Homo sapiens), sequence (Q9BV86 whole entry, looked up): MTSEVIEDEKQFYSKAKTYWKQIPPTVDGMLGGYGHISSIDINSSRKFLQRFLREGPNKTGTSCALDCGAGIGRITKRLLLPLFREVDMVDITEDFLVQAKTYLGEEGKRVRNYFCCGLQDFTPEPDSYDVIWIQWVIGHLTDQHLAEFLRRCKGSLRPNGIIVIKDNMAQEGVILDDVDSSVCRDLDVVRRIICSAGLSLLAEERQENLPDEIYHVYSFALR

Potency, active:
COCCCCOc1cc2nc(N3CCCN(C)CC3)nc(NC3CCN(C)CC3)c2cc1OC 24.1 µM
COc1cc2c(NC3CCN(C)CC3)nc(N3CCCN(C)CC3)nc2cc1O 24.1 µM
COc1cc2nc(N3CCCCC3)nc(NC3CCN(C)CC3)c2cc1OC 27.1 µM
Nc1nc(Cl)nc2c1ncn2[C@@H]1O[C@H](COP(=O)(O)OP(=O)(O)OP(=O)(O)O)C(O)[C@H]1O (stereo not given in full) 21.5 µM
COc1cc2c(NC3CCN(C4CCCCC4)CC3)nc(N3CCCCCC3)nc2cc1OCCCN1CCCCC1 24.1 µM
Nc1nc(=S)c2ncn([C@@H]3O[C@H](CO)[C@@H](O)[C@H]3O)c2[nH]1 18.8 µM
COc1cc2c(NC3CCN(C(C)C)CC3)nc(N3CCCN(CC4CCCCC4)CC3)nc2cc1OCCCN1CCCC1 24.1 µM
COc1cc2c(NC3CCN(CC4CCCCC4)CC3)nc(N3CCCN(C)CC3)nc2cc1OCCCN1CCCCC1 21.5 µM
OCC1OC(n2cnc3c(NO)ncnc32)C(O)C1O (stereo not given) 3.83 µM
COc1cc2c(NC3CCN(C)CC3)nc(N3CCCN(C)CC3)nc2cc1OCCCCN(C)C 24.1 µM
CNc1nc(N2CCCN(C)CC2)nc2cc(OC)c(OC)cc12 27.1 µM
CNc1nc(N2CCN(C)CC2)nc2cc(OC)c(OC)cc12 24.1 µM
COc1cc2nc(N3CCN(C)CC3)nc(NCCC3CC3)c2cc1OC 24.1 µM
COc1cc2nc(NC3CCN(Cc4ccccc4)CC3)nc(N3CCCN(C)CC3)c2cc1OC 24.1 µM
COc1cc2c(NC3CCN(C)CC3)nc(N3CCCN(C)CC3)nc2cc1OCCCCCCN(C)C 24.1 µM
COc1cc2nc(N3CCCN(C)CC3)nc(NC3CCN(C)CC3)c2cc1OC 21.5 µM
Nc1nc(Nc2ccccc2)nc2c1ncn2[C@@H]1O[C@H](CO)C(O)[C@H]1O (stereo not given in full) 24.1 µM
COc1cc2c(NC3CCN(C)CC3)nc(N3CCCCC3)nc2cc1OCCOCCN1CCCC1 27.1 µM
Nc1ncnc2c1ncn2[C@@H]1O[C@H](CO)[C@@H](O)[C@H]1O 1.08 µM
COc1cc2c(NC3CCN(CC4CCCCC4)CC3)nc(N3CCCCCC3)nc2cc1OCCOCCN(C)C 27.1 µM
COc1cc2c(NC3CCN(C)CC3)nc(N3CCCN(C)CC3)nc2cc1OCCCCCN 24.1 µM
COc1cc2c(NC3CCN(CC4CCCCC4)CC3)nc(N3CCCCC3)nc2cc1OCCCN1CCCCC1 17.1 µM
COc1cc2nc(N3CCN(C)CC3)nc(NCCN(C)C)c2cc1OC 24.1 µM
CCN1CCCN(c2nc(NC3CCN(C(C)C)CC3)c3cc(OC)c(OCCCN4CCCC4)cc3n2)CC1 24.1 µM
CCC(CC)n1ccc2c(C(=O)NCc3c(C)cc(C)[nH]c3=O)cc(C#N)cc21 15.2 µM

Potency, inactive:
O=S(=O)(O)c1ccc(Nc2ncnc3c2ncn3[C@@H]2O[C@H](CO)[C@@H](O)[C@H]2O)cc1
Nc1ncnc2c1ncn2[C@@H]1O[C@H](COP(=O)(O)OP(=O)(O)CP(=O)(O)O)[C@@H](O)[C@H]1O
CCN(c1cc(-c2ccc(CN3CCOCC3)cc2)cc(C(=O)NCc2c(C)cc(C)[nH]c2=O)c1C)C1CCOCC1
CNc1ncnc2c1ncn2[C@@H]1O[C@H](CO)C(O)[C@H]1O (stereo not given in full)
OC[C@H]1O[C@@H](n2cnc3c(NC4CCCCC4)ncnc32)[C@H](O)[C@@H]1O
COc1cc2c(NC3CCN(C)CC3)nc(N3CCCCC3)nc2cc1OCCCN(C)C
C[C@@H](Cc1ccccc1)Nc1ncnc2c1ncn2[C@@H]1O[C@H](CO)[C@@H](O)[C@H]1O
Nc1ncnc2c1[nH]c(=O)n2C1CC(O)C(CO)O1 (stereo not given)
CSCC1OC(n2cnc3c(N)ncnc32)C(O)C1O (stereo not given)
C=C1O[C@@](CO)(n2cnc3c(N)ncnc32)[C@H](O)[C@@H]1O

Reference: PubChem BioAssay AID1347142 (National Center for Advancing Translational Sciences (NCATS), 2019)
